# PubChem BioAssay (EPA / NIEHS)
# Inconclusive results are not listed. Active and inactive are the calls of the source. The calls were made as follows, unless noted: active = hit-call score of the fitted dose curve at least 0.9, where 1 is the maximum; inconclusive = response in the unintended direction; inactive = score below 0.9.
# How the values were obtained:
# [1] = biological target: Nucleoli Translocation, AR (gene 367) (UniProt P10275); assay: UPITT_HCI_U2OS_AR_TIF2_Nucleoli_Antagonist: University of Pittsburgh U2OS Androgen Receptor-Transcriptional Intermediary Factor 2 (AR-TIF2) Antagonism High Content Imaging Assay for Nucleoli Translocation (AID 2283997)
# Sequence of Nucleoli Translocation, AR (gene 367) (P10275 whole entry, looked up): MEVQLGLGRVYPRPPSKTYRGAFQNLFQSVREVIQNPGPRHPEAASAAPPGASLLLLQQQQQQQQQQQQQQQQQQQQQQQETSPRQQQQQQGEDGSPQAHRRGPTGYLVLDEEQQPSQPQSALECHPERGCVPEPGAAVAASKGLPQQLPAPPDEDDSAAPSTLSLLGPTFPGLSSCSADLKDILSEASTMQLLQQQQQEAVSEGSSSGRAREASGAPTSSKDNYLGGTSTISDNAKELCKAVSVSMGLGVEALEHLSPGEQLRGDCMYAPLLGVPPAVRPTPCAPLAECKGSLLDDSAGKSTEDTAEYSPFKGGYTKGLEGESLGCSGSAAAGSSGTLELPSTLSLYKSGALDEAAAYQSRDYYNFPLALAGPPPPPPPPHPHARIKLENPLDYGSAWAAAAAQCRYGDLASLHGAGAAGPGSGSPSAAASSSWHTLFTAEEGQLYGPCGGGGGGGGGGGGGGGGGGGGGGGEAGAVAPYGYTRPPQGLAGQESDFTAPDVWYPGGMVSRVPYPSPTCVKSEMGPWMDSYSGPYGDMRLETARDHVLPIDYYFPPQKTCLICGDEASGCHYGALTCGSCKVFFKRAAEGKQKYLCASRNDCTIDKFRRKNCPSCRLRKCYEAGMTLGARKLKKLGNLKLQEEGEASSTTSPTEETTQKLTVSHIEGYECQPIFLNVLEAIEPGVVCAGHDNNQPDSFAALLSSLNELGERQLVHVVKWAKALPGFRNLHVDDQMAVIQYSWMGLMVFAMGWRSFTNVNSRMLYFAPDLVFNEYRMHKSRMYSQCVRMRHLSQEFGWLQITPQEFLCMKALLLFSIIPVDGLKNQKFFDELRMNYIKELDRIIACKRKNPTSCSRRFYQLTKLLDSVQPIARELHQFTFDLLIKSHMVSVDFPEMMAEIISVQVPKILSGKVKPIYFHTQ
# Procedure, shortened: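 Measured quantity was AR-RFP fluorescence localized to nucleoli in engineered U2OS cells also bearing TIF2-GFP, acquired on automated high-content imagers. Primary testing used 20 uM compound; actives were confirmed in triplicate wells.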
# [2] = biological target: Nucleoli Translocation, AR (gene 367) (UniProt P10275); assay: UPITT_HCI_U2OS_AR_TIF2_Nucleoli_Agonist: University of Pittsburgh U2OS Androgen Receptor-Transcriptional Intermediary Factor 2 (AR-TIF2) Agonism High Content Imaging Assay for Nucleoli Translocation (AID 2283998)
# Procedure, shortened: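 Red-tagged human androgen receptor co-expressed with GFP-tagged TIF2 serves as the binding reporter. Primary testing used 20 uM final (0.2% DMSO); follow-up dose response covered 0.195 to 50 uM final (0.5% DMSO).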
# [3] = biological target: Ratio of Nucleoli Translocation and Cytoplasm, AR (gene 367) (UniProt P10275); assay: UPITT_HCI_U2OS_AR_TIF2_Nucleoli_Cytoplasm_Ratio_Agonist: University of Pittsburgh U2OS Androgen Receptor-Transcriptional Intermediary Factor 2 (AR-TIF2) Agonism High Content Imaging Assay for Ratio of Nucleoli Translocation and Cytoplasm (AID 2284000);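 also: hits raise the red nucleolar to cytoplasm ratio above vehicle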
# Sequence of Ratio of Nucleoli Translocation and Cytoplasm, AR (gene 367) (P10275 whole entry, looked up): as above
# Procedure, shortened: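 Read-out first: nucleolar-to-cytoplasm ratio of red (AR-RFP) signal, quantified by high-content imaging in U2OS cells co-expressing TIF2-GFP. Activity is scored as signal increase over DMSO. Single-point screening used 20 uM final (0.2% DMSO).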
# [4] = CCTE_Simmons_MITO_basal_resp_rate: CCTE's HepG2 Seahorse XF Respirometric Screening Assay at Basal Respiratory State, Simmons Lab (AID 2284001; active = hit-call score of the fitted dose curve at least 0.9, where 1 is the maximum; inactive = score below 0.9); conditions: actives raise or lower the signal
# Procedure, shortened: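 HepG2 respirometry; 7-pt titration 125 nM–100 uM final; kinetic OCR at 6 min intervals for 72 min; n=3 biological, technical singles; DMSO baseline, gain or loss fit; fenpyroximate (decrease) and 2,4-DNP (increase) controls.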
# [5] = CCTE_Simmons_MITO_max_resp_rate: CCTE's HepG2 Seahorse XF Respirometric Screening Assay at Maximal Respiratory State [uncoupled], Simmons Lab (AID 2284002; active = hit-call score of the fitted dose curve at least 0.9, where 1 is the maximum; inactive = score below 0.9); conditions: actives raise or lower the signal
# Procedure, shortened: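 Maximal respiration in HepG2 cells is recorded as OCR by Seahorse XF following FCCP injection. Compounds span 125 nM–100 uM final; activity is called in either direction against DMSO.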
# [6] = CCTE_Simmons_MITO_inhib_resp_rate: CCTE's HepG2 Seahorse XF Respirometric Screening Assay at Inhibited Respiratory State [full ETC block], Simmons Lab (AID 2284006; active = hit-call score of the fitted dose curve at least 0.9, where 1 is the maximum; inactive = score below 0.9); conditions: actives raise or lower the signal
# Procedure, shortened: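 HepG2 cells on Seahorse XF96; oxygen consumption measured after test compound, then FCCP, then rotenone/antimycin A injections over 72 min. Test chemicals at 7 concentrations, 125 nM–100 uM final. OCR fitted bidirectionally versus DMSO.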
# [7] = CCTE_Simmons_MITO_viability: CellTiter-Glo Viability Assessment for CCTE's HepG2 Seahorse XF Respirometric Screening Assay [post-hoc], Simmons Lab (AID 2284007);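 as to AC50: cells exposed to chemical for 90 min before the ATP read; actives lower ATP signal relative to DMSO baseline meaning reduced viability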
# Procedure, shortened: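 HepG2 cells from the Seahorse XF respirometry run were exposed 90 min to a 7-point series, 125 nM–100 uM final, DMSO vehicle; ATP content then read by luciferase luminescence. Three biological replicates, technical singles; loss of signal fitted versus DMSO.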
# DIO1 (gene 1733) = assay: CCTE_GLTED_hDIO1: CCTE's human Deiodinase 1 (DIO1) Inhibition Assay, Great Lakes Toxicology and Ecology Division (GLTED) Lab (AID 2283987);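 also: isolated human DIO1 enzyme in a cell-free setup rather than cells; enzyme activity read as free iodide liberated from substrate via Sandell-Kolthoff colorimetry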
# Procedure, shortened: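 Cell-free hDIO1 assay, triplicate plates. Absorbance of the Sandell-Kolthoff reaction reports enzyme-liberated iodide; iodinated chemicals or nitrite, iron and thiocyanate may interfere.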
# [8] = CCTE_Shafer_MEA_acute_spike_number: CCTE's Neural Acute Assay for Total Number of Spikes, Shafer Lab (AID 2284008; active = hit-call score of the fitted dose curve at least 0.9, where 1 is the maximum; inactive = score below 0.9;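 also: curve fitted for decrease in spike count so AC50 reflects inhibitors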)
# Procedure, shortened: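 Cortical neurons from rat, matured to DIV 13 or 15 on microelectrode arrays, are recorded at 37 C before and during 40-min exposure to 0.03-40 uM compound. Wells need >/= 10 active electrodes.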
# [9] = CCTE_Shafer_MEA_acute_firing_rate_mean: CCTE's Neural Acute Assay for Mean Firing Rate, Shafer Lab (AID 2284009; active = hit-call score of the fitted dose curve at least 0.9, where 1 is the maximum; inactive = score below 0.9;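 also: analyzed for loss of signal so actives lower firing rate relative to DMSO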)
# Procedure, shortened: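 Percent change in well-mean firing rate was derived from extracellular spikes detected at 8x rms noise (300-5000 Hz band-pass) before and after a 40-min compound exposure. Cultures were primary rat cortical neurons, tested at 0.03-40 uM.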
smiles,measurement,setting,value
O=C(O)Cn1c(=O)n(Cc2ccc(Br)cc2F)c(=O)c2ccc(Cl)cc21,outcome,[1],inactive
same,outcome,[2],inactive
same,outcome,[3],inactive
Cc1cc(F)ccc1-c1cc(N2CC[C@@H](O)[C@H]2CO)ncc1N(C)C(=O)C(C)(C)c1cc(C(F)(F)F)cc(C(F)(F)F)c1,outcome,[1],inactive
same,AC50,[2],40.8 µM (active)
same,AC50,[3],60.4 µM (active)
same,AC50,[4],40.8 µM (active)
same,AC50,[5],36.7 µM (active)
same,outcome,[6],inactive
same,outcome,[7],inactive
CC(C)(C)c1cc(/C=C2\SC(N)=NC2=O)cc(C(C)(C)C)c1O,AC50,DIO1 (gene 1733),3.01 µM (active)
same,AC50,[8],14.7 µM (active)
same,AC50,[9],14.8 µM (active)
CCN(Cc1cccnc1)C(=O)c1cccc(Cl)c1[C@]1(C)C(=O)N(Cc2ccc(OC)cc2OC)c2ccc(Cl)cc21,outcome,[1],inactive
same,outcome,[2],inactive
same,outcome,[3],inactive
same,AC50,[4],2.36 µM (active)
same,AC50,[5],2.17 µM (active)
same,outcome,[6],inactive
same,outcome,[7],inactive
OCCO,outcome,[1],inactive
same,outcome,[2],inactive
same,outcome,[3],inactive
Cc1c2ccccc2c(C)c2c1ccc1ccccc12,AC50,[1],50 µM (active)
same,outcome,[2],inactive
same,outcome,[3],inactive
same,AC50,[4],17.1 µM (active)
same,AC50,[5],26.1 µM (active)
same,outcome,[6],inactive
same,AC50,[7],19.4 µM (active)
same,AC50,[8],20 µM (active)
same,AC50,[9],20 µM (active)
CCOC(=O)O[C@H](C)OC(=O)c1ccc2c(c1)cc(C(=O)NC1CCN(C(C)C)CC1)n2Cc1cc(-c2ccc(Cl)s2)on1,AC50,DIO1 (gene 1733),97.5 µM (active)
CC(C)(C)c1csc(-c2cc3cc(OCc4ccccc4CC(=O)O)ccc3o2)n1,AC50,DIO1 (gene 1733),100 µM (active)
same,AC50,[4],4.24 µM (active)
same,AC50,[5],4.72 µM (active)
same,AC50,[6],4.67 µM (active)
same,AC50,[7],50 µM (active)
O=C(Nc1ccc(Cl)cc1)Nc1ccc(Cl)c(Cl)c1,AC50,[1],5.24 µM (active)
same,outcome,[3],inactive
Cc1ccc(C(C)C)cc1,outcome,[1],inactive
same,outcome,[2],inactive
same,outcome,[3],inactive
Oc1ccc2ccccc2c1,outcome,[1],inactive
same,outcome,[2],inactive
same,outcome,[3],inactive
CN(C)c1ccc(C(=C2C=CC(=[N+](C)C)C=C2)c2ccc(N(C)C)cc2)cc1,AC50,[1],0.262 µM (active)
same,AC50,[2],14.6 µM (active)
same,outcome,[3],inactive
same,AC50,[4],50 µM (active)
same,AC50,[5],41.6 µM (active)
same,AC50,[6],61.6 µM (active)
same,AC50,[7],21.4 µM (active)
same,AC50,[8],0.416 µM (active)
same,AC50,[9],0.406 µM (active)
Cc1occc1C(=O)Nc1ccc(C(=O)N2CCC(F)(F)/C(=C\C(=O)N3CCC(N4CCCCC4)CC3)c3ccccc32)cc1,outcome,[1],inactive
same,outcome,[2],inactive
same,outcome,[3],inactive
NC(=O)c1nc(-c2cccc(-c3cc(F)ccc3OCC(F)(F)C(F)(F)F)c2)n[nH]1,outcome,[1],inactive
same,AC50,[2],13.2 µM (active)
same,AC50,[3],12.7 µM (active)
same,AC50,[4],6.26 µM (active)
same,AC50,[5],6.36 µM (active)
same,outcome,[6],inactive
same,outcome,[7],inactive
same,AC50,[8],0.648 µM (active)
same,AC50,[9],0.649 µM (active)
